Where a chain is given by its changes, count along the chain named. Names and notes keep the numbering of the source.
B1: 24 (nucleosome)
DNA 1: ATCCTGGAGAATCCCGGTGCCGAGGCTCAAGGCCAGGTCGTAGACAGCTCTAGCACCGCTTAAACGCACGTACGCGCTGTCCCCCGCGTTTTAACCGCCAAGGGGATTACTCCCTAGTCTCCAGGCACGTGTCAGATATATACATCCTGTGAT
DNA 2: ATCACAGGATGTATATATCTGACACGTGCCTGGAGACTAGGGAGTAATCCCCTTGGCGGTTAAAACGCGGGGGACAGCGCGTACGTGCGTTTAAGCGGTGCTAGAGCTGTCTACGACCTGGCCTTGAGCCTCGGCACCGGGATTCTCCAGGAT
modifications: reconstituted with mouse histones H2A, H2B, H3.3 and H4
B2: 18 (nucleosome)
DNA 1: ATCCTGGAGAATCCCGGTGCTCAAGGCCATCAATTGGTCGTAGACAGCTCTAGCACCGCTTAAACGCACGTACGCGCTGTCCCCCGCGTTTTAACCGCCAAGGGGATTACTCCCTAGTCTCCAGGCACGTGTCAGATATATACATCCTGTGAT
DNA 2: ATCACAGGATGTATATATCTGACACGTGCCTGGAGACTAGGGAGTAATCCCCTTGGCGGTTAAAACGCGGGGGACAGCGCGTACGTGCGTTTAAGCGGTGCTAGAGCTGTCTACGACCAATTGATGGCCTTGAGCACCGGGATTCTCCAGGAT
modifications: reconstituted with mouse histones H2A, H2B, H3.3 and H4
B3: 21 (nucleosome)
DNA 1: B2 DNA 1 with T21C, C22G, A24T, G25C, G26A, C27A, C28G, A29G, T30C
DNA 2: B2 DNA 2 with A124G, T125C, G126C, G127T, C128T, C129G, T130A, G132C, A133G
modifications: reconstituted with mouse histones H2A, H2B, H3.3 and H4
B4: 19 (nucleosome)
DNA 1: B2 DNA 1 with T21C, C22T, A23C, G25A, C27G, A29C, T30A
DNA 2: B2 DNA 2 with A124T, T125G, G127C, C129T, T131G, G132A, A133G
modifications: reconstituted with mouse histones H2A, H2B, H3.3 and H4
B5: 22 (nucleosome)
DNA 1: B1 DNA 1 with G25T, T27A, C28A, A29G, A30G, G31C, G32C, C33A, C34T, A35T
DNA 2: B2 DNA 2 with T122G, A124C, T125C, G126T, G127T, C128G, C129A, T130C, G132C, A133G
modifications: reconstituted with mouse histones H2A, H2B, H3.3 and H4
B6: 23 (nucleosome)
DNA 1: B1 DNA 1 with C26T, T27C, C28A, A30G, G32C, C34A, A35T
DNA 2: B1 DNA 2 with T119A, G120T, C122G, T124C, G126T, A127G, G128A
modifications: reconstituted with mouse histones H2A, H2B, H3.3 and H4
B7: 20 (nucleosome)
DNA 1: ATCCTGGAGAATCCCGGTGCCGTCAAGGCCAAATTGGTCGTAGACAGCTCTAGCACCGCTTAAACGCACGTACGCGCTGTCCCCCGCGTTTTAACCGCCAAGGGGATTACTCCCTAGTCTCCAGGCACGTGTCAGATATATACATCCTGTGAT
DNA 2: ATCACAGGATGTATATATCTGACACGTGCCTGGAGACTAGGGAGTAATCCCCTTGGCGGTTAAAACGCGGGGGACAGCGCGTACGTGCGTTTAAGCGGTGCTAGAGCTGTCTACGACCAATTTGGCCTTGACGGCACCGGGATTCTCCAGGAT
modifications: reconstituted with mouse histones H2A, H2B, H3.3 and H4
B8: 3 (nucleosome)
DNA 1: ATCCTTCAAGGCCACGGTGCCGAGGCCGCTCAATTGGTCGTAGACAGCTCTAGCACCGCTTAAACGCACGTACGCGCTGTCCCCCGCGTTTTAACCGCCAAGGGGATTACTCCCTAGTCTCCAGGCACGTGTCAGATATATACATCCTGTGAT
DNA 2: ATCACAGGATGTATATATCTGACACGTGCCTGGAGACTAGGGAGTAATCCCCTTGGCGGTTAAAACGCGGGGGACAGCGCGTACGTGCGTTTAAGCGGTGCTAGAGCTGTCTACGACCAATTGAGCGGCCTCGGCACCGTGGCCTTGAAGGAT
modifications: reconstituted with mouse histones H2A, H2B, H3.3 and H4

Each binder was assayed against NR5A2 wild type;histone octamer (Homo sapiens;, UniProt O00482;C0HKE1;Q6ZWY9;P84244;P62806 1-541;2-130;2-126;2-136;2-103, |) (assay: SeEN-seq (EMSA of nucleosome library followed by sequencing); 0.8 uM human NR5A2; 20 mM Tris-HCl pH 7.5, 120 mM NaCl, 1 mM MgCl2, 10 uM ZnCl2, 1 mM DTT, 100 ug/ml BSA, room temperature, 30 min; 0.1 uM nucleosome library; high values mean tight binding).

| Binder | binding signal |
| --- | --- |
| B1 | 0.706 log2 enrichment (bound/unbound, relative to Widom 601) |
| B2 | 1.7 log2 enrichment (bound/unbound, relative to Widom 601) |
| B3 | 1.08 log2 enrichment (bound/unbound, relative to Widom 601) |
| B4 | 1.35 log2 enrichment (bound/unbound, relative to Widom 601) |
| B5 | 1.02 log2 enrichment (bound/unbound, relative to Widom 601) |
| B6 | 1.81 log2 enrichment (bound/unbound, relative to Widom 601) |
| B7 | 1.09 log2 enrichment (bound/unbound, relative to Widom 601) |
| B8 | 6.62 log2 enrichment (bound/unbound, relative to Widom 601) |

These binders were tested against mouse Nr5a2 wild type;histone octamer (Mus musculus;, UniProt P45448;C0HKE1;Q6ZWY9;P84244;P62806 1-560;2-130;2-126;2-136;2-103, |) (assay: SeEN-seq (EMSA of nucleosome library followed by sequencing); 1.2 uM mouse Nr5a2; 20 mM Tris-HCl pH 7.5, 120 mM NaCl, 1 mM MgCl2, 10 uM ZnCl2, 1 mM DTT, 100 ug/ml BSA, room temperature, 30 min; 0.1 uM nucleosome library; high values mean tight binding).

| Binder | binding signal |
| --- | --- |
| B1 | 0.642 log2 enrichment (bound/unbound, relative to Widom 601) |
| B2 | 2.1 log2 enrichment (bound/unbound, relative to Widom 601) |
| B3 | 1.08 log2 enrichment (bound/unbound, relative to Widom 601) |
| B4 | 1.28 log2 enrichment (bound/unbound, relative to Widom 601) |
| B5 | 0.698 log2 enrichment (bound/unbound, relative to Widom 601) |
| B6 | 2.16 log2 enrichment (bound/unbound, relative to Widom 601) |
| B7 | 1.09 log2 enrichment (bound/unbound, relative to Widom 601) |
| B8 | 5.04 log2 enrichment (bound/unbound, relative to Widom 601) |

From PMC11102866, “Nucleosome-bound NR5A2 structure reveals pioneer factor mechanism by DNA minor groove anchor competition”
